Vaccinia Venus: inhibitors of vaccinia virus (Venus reporter); Vaccinia virus Venus reporter expression, fluorescence; Potency, µM (titrated, usually from 36.5 µM), without a hit: at the top dose activity change, negative = inhibition, actives largely listed as inhibitors; 0.46% of 330,000 active; AID 720580; calls by dose curve; tested in A549 cells; note: potency is the fitted concentration of half-maximal effect; nearly all actives have a fitted effect of over 30% in size
HCMV inh: blocks human cytomegalovirus replication; HFF cells, HCMV-luciferase reporter, 72 h; stronger effect = lower value; AID 1259415; 4.5% of 410,000 active; activity change, negative = inhibition, % at 57.5 µM; in the data active = activity change below about -60%; inconclusive = no clear call, values can overlap the other calls; inactive = above about -39%
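Screen run at 2 compound doses on HFFs infected with reporter HCMV, MOI 1 PFU/cell. Luciferase activity from cell lysates at 72 h post infection gave inhibition relative to buffer-only and Salinomycin wells.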
Vaccinia mCherry: inhibitors of vaccinia virus infection (mCherry reporter signal) | Vaccinia virus mCherry reporter infection, fluorescence | Potency, µM (doses to about 36.5 µM), for inactives: top-dose activity change, negative = inhibition, actives largely listed as inhibitors | 0.63% of 310,000 active; calls by dose curve; tested in A549 cells; note: potency is the fitted concentration of half-maximal effect; nearly all actives have a fitted effect of over 35% in size
Giardia FBPA inh: inhibitors of Giardia lamblia fructose-1,6-bisphosphate aldolase; A8B2U2; purified Giardia FBPA; Potency, µM (series often up to 59.6 µM), for the others: at the top dose activity, negative = inhibition, most hits filed as inhibitors; 0.71% of 290,000 active; AID 2451; note: potency is the fitted concentration of half-maximal effect; nearly all actives have a fitted effect of over 55% in size
Target sequence (A8B2U2 whole entry, looked up): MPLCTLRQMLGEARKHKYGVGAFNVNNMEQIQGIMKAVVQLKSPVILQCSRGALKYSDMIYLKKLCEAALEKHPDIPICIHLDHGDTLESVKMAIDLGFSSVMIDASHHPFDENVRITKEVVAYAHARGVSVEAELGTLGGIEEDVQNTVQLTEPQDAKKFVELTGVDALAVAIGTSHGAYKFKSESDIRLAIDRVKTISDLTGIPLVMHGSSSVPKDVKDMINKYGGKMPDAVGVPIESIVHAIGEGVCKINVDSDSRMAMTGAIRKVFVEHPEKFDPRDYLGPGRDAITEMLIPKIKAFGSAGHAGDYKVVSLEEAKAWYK
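Giardia FBPA (40 nM reagent) was preincubated 10 min at RT with compound (up to 57.5 uM final), then substrate plus GAPDH/TPI/NAD/arsenate coupling system with diaphorase/resazurin was added; resorufin fluorescence (525/598 nm) was read after 20 min.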
FMDV antiviral: foot and mouth disease virus antiviral activity. FMDV antiviral cell-based qHTS. 1.2% of 410,000 active. AID 1159524. Potency, µM (top dose mostly 57.9 µM), for inactives: at the highest dose activity change, negative = inhibition, usual class: inhibitors; calls by dose curve; tested in HEK293T cells; note: read-out not given here; potency is the fitted concentration of half-maximal effect; nearly all actives have a fitted effect of over 45% in size
HCV inh: inhibitors of hepatitis C virus infection | Huh7.5.1 HCVcc-Cre infection, luciferase reporter, 44 h | Potency, µM (series often up to 41.8 µM), without a hit: at the top dose activity change, negative = inhibition, hits mostly inhibitors | 3.4% of 340,000 active | AID 651820; note: potency is the fitted concentration of half-maximal effect
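Whole-lifecycle infectious HCVcc-Cre system; cells 1,000/well, compound then virus (~0.5 moi) added 4 h after plating, 44 h culture. Luciferase read 15 sec following 15 min substrate incubation, room temp.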
Numbers without * were called inactive. Hits are enriched below; roughly 7.5% of the tested compounds scored in any of these assays. Unless noted, calls come from the whole dose curve; as a rule, active = well fitted curve in the direction sought with a large enough effect; inconclusive = small, poorly fitted or top-dose-only effect, or another doubt; inactive = no such curve, though single readings can be large; an effect the other way counts as inactive or inconclusive. % is set by controls: 0 for no effect and ±100 for the full control effect.

Results for COc1ccc(NC(=O)C2Cc3c(-c4cccc(F)c4)ccnc3O2)cn1 (stereo not given) ?
Vaccinia Venus: -15.7%; HCMV inh: -13.6; Vaccinia mCherry: -9.9%; FMDV antiviral: -24.8%

Results for Cc1c(C(=O)N2CCOc3ccccc3C2)sc2ncnc(NCCCN3CCOCC3)c12 ?
Vaccinia Venus: -5.9%; Vaccinia mCherry: -9.1%; FMDV antiviral: -9.8%

How did CCOC(=O)C1(Cc2cccc(F)c2)CCN(Cc2cn(CC)nc2C)CC1 do in these assays?
Vaccinia Venus: -8.4%; HCMV inh: 0.1; Vaccinia mCherry: -1.6%; Giardia FBPA inh: -0.1%; FMDV antiviral: -24.9%; HCV inh: inconclusive

How did O=[N+]([O-])c1cc(Br)c(Nc2ccccc2)c([N+](=O)[O-])c1 do in these assays?
HCMV inh: -85.4*; Giardia FBPA inh: 2.5%; FMDV antiviral: inconclusive; HCV inh: inconclusive

Results for O=C(CCN1CCOCC1)NCc1ccccc1 ?
HCMV inh: 4.7; Giardia FBPA inh: inconclusive; FMDV antiviral: -20.2%; HCV inh: 13.4%

What do the screens show for `Cc1cccc(OCC(=O)Nc2ccc(C(=O)OCc3cc(=O)n4nc(C5CC5)sc4n3)cc2)c1`?
Vaccinia Venus: -14.2%; HCMV inh: 5.4; Vaccinia mCherry: inactive; FMDV antiviral: -7.7%

Results for NNC(=O)c1ccc(N2CCc3ccccc32)c([N+](=O)[O-])c1 ?
Vaccinia Venus: -0.7%; HCMV inh: 15.8; Vaccinia mCherry: -11.9%; Giardia FBPA inh: -11.9%; FMDV antiviral: inconclusive; HCV inh: -6.6%

Results for COc1ccc2c(-c3ccc(S(N)(=O)=O)cc3)c(-c3ccc(S(C)(=O)=O)cc3)sc2c1 ?
Vaccinia Venus: -5.9%; HCMV inh: -26.9; Vaccinia mCherry: inactive; FMDV antiviral: -4.7%; HCV inh: 25.1µM*

Results for COCc1ccc(CN2CCCC(C(=O)Nc3ccc(-c4cccc(OC)c4)cc3)C2)o1 (stereo not given) ?
HCMV inh: inconclusive; FMDV antiviral: -15.8%; HCV inh: 10µM*

Results for Cc1c(-c2ccccc2)n(O)[n+]([O-])c1-c1ccccc1 ?
Vaccinia Venus: -11.2%; HCMV inh: 18.5; Vaccinia mCherry: inactive; FMDV antiviral: 15.7%

Results for Cc1ccc(NC(=O)c2sc(-n3nc(C)c(Cc4ccc5c(c4)OCO5)c3C)nc2C)cc1Cl ?
Vaccinia Venus: 1.9%; HCMV inh: 15.6; Vaccinia mCherry: inconclusive; FMDV antiviral: -28.5%

Results for CC(=O)c1cccc(NC(=O)c2ccc3c(c2)CCCC3)c1 ?
HCMV inh: 120.7; Giardia FBPA inh: -13.4%; FMDV antiviral: 35.2%; HCV inh: 11.2µM*

Results for Nc1nc(N)c(Cc2ccc(Cl)cc2Cl)c(N)n1 ?
Vaccinia Venus: -12.8%; HCMV inh: -73.5*; Vaccinia mCherry: -20.8%; Giardia FBPA inh: -0.2%; FMDV antiviral: inconclusive; HCV inh: inconclusive

What do the screens show for `Cc1ccc(CNc2nc(C)c(-c3ccn(CCN4CCOCC4)n3)s2)o1`?
Vaccinia Venus: 3.7%; Vaccinia mCherry: -4.1%; FMDV antiviral: -11.5%

Results for Cc1cccc(C(=O)NC(=S)NNC(=O)c2cccs2)c1 ?
Vaccinia Venus: -28.2%; HCMV inh: inconclusive; Vaccinia mCherry: inconclusive; Giardia FBPA inh: inconclusive; FMDV antiviral: -11.9%; HCV inh: 1.1%

How did Cc1ccccc1C(=O)N1CCC(C(=O)Nc2ccc(S(=O)(=O)N3CCCCC3)cc2)CC1 do in these assays?
Vaccinia Venus: -28.5%; HCMV inh: -8.9; Vaccinia mCherry: inconclusive; FMDV antiviral: inconclusive; HCV inh: 12.6µM*

Results for CC(NC(=O)c1cnn2c1NC(=C1CC1)C=C2C(F)F)c1ccncc1 (stereo not given) ?
Vaccinia Venus: -19.4%; Vaccinia mCherry: -4.7%

How did CC1CCN(c2ccc(-c3cccc(NC(=O)C(F)(F)F)c3)nn2)CC1 do in these assays?
Vaccinia Venus: -9.3%; HCMV inh: -4.1; Vaccinia mCherry: -14.0%; Giardia FBPA inh: -3.9%; FMDV antiviral: 15.8µM*; HCV inh: -19.6%

How did COC(=O)Nc1ccc(S(=O)(=O)N2CCCc3ccccc32)cc1 do in these assays?
HCMV inh: -61.6*; Giardia FBPA inh: -10.7%; FMDV antiviral: -8.1%; HCV inh: 3.16µM*
